# Results as given in PubChem BioAssay (Tox21).
# Several values for one entry are separate records, joined by “and”; a condition that tells them apart may be missing. Equal values may be shown once. Records with an inconclusive call do not appear. A call without a number means that no potency is given here. More than one record can exist for a structure, and the calls need not agree. Activity calls are given as the source filed them. Unless noted, calls come from the whole dose curve; as a rule, active = well fitted curve in the direction sought with a large enough effect in the repeat runs; inconclusive = weak or mixed curves; inactive = no such curve, though single readings can be large; an effect the other way counts as inactive or inconclusive.
# Legend:
# [1] = qHTS assay to test for compound auto fluorescence at 535 nm (green) in HEK293 cells (AID 720680); conditions: green autofluorescence 485/535 nm; series mostly up to 91.3 µM
# [2] = qHTS assay to test for compound auto fluorescence at 460 nm (blue) in HEK293 cell free culture (AID 720681); conditions: cell-free medium, autofluorescence 405/460 nm (blue); series mostly up to 91.3 µM; note: potency is the fitted concentration of half-maximal effect
# Summary of the method: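 Test compounds were pinned into cell-free culture medium (DMEM with 10% FBS) and fluorescence was read directly at Ex/Em 405/460 nm. Signals were expressed as fluorescence equivalents of triamterene, with DMSO vehicle as control.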
# [3] = qHTS assay to test for compound auto fluorescence at 535 nm (green) in HEK293 cell free culture (AID 720682); conditions: cell-free medium, green autofluorescence 485/535 nm; series mostly up to 91.3 µM
# Summary of the method: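 Measurement is a direct plate read of green fluorescence (485 nm in, 535 nm out) after compound addition to serum-supplemented DMEM lacking cells, with fluorescein used to express intensities.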
# [4] = qHTS assay to test for compound auto fluorescence at 590 nm (red) in HEK293 cell free culture (AID 720683); conditions: cell-free medium autofluorescence, Ex540/Em590 red; series mostly up to 91.3 µM
# Summary of the method: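 Tox21 10K library compounds were pinned into cell-free DMEM with 10% FBS and fluorescence was read at excitation 540 nm. Activity is expressed as Rose Bengal sodium equivalency.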
# [5] = qHTS assay to test for compound auto fluorescence at 460 nm (blue) in HepG2 cell free culture (AID 720685); conditions: Cell-free culture medium, blue autofluorescence 405/460 nm; series mostly up to 91.3 µM; note: potency is the fitted concentration of half-maximal effect
# Summary of the method: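 Compound (23 nL) or DMSO pinned into cell-free MEM with 10% FBS; blue fluorescence read at 405/460 nm excitation/emission, expressed as auto-fluorescence equivalency to triamterene.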
# [6] = qHTS assay to test for compound auto fluorescence at 535 nm (green) in HepG2 cell free culture (AID 720686); conditions: Cell-free medium, green autofluorescence 485/535 nm; series mostly up to 91.3 µM
# [7] = target: Glucocorticoid receptor (Homo sapiens) (UniProt P04150); assay: qHTS assay to identify small molecule agonists of the glucocorticoid receptor (GR) signaling pathway (AID 720691; active = well fitted activation curve with a large enough effect in the signal ratio in the repeat runs, not every such curve was filed as active; the % refers to the signal ratio); conditions: GR-bla HeLa, beta-lactamase reporter ratio, 18 h; series mostly up to 62.4 µM
# Chain of Glucocorticoid receptor (Homo sapiens) (P04150 whole entry, looked up): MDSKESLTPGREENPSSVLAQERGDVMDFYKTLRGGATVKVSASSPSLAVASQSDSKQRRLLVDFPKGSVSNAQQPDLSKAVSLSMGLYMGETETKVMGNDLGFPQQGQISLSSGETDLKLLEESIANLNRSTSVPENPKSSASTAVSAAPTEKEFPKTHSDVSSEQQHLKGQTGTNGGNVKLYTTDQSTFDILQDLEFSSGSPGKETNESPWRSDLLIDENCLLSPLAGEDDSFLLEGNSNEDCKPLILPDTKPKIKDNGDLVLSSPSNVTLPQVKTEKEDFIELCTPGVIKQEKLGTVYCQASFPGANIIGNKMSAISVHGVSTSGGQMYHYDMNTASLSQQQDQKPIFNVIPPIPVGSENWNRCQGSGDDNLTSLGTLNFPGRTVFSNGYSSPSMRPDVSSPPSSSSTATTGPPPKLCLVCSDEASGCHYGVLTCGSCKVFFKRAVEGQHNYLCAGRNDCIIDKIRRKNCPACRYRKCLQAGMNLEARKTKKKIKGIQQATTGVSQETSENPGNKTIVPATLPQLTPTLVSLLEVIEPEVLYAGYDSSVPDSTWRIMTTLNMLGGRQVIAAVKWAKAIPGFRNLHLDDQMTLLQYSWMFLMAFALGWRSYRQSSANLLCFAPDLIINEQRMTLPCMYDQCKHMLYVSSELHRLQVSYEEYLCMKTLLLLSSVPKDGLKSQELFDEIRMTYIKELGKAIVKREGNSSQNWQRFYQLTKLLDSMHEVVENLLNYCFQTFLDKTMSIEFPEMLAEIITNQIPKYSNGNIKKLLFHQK
# Summary of the method: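 GR-bla HeLa cells carrying a GRE-driven beta-lactamase reporter, exposed to compounds for 18 h at 37 C. Reporter activation read as fluorescence after 2 h with LiveBLAzer B/G FRET substrate at room temperature.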
# [8] = target: Glucocorticoid receptor (Homo sapiens) (UniProt P04150); assay: qHTS assay to identify small molecule antagonists of the glucocorticoid receptor (GR) signaling pathway (AID 720692; active = well fitted inhibition curve with a large enough effect in the signal ratio in the repeat runs, not every such curve was filed as active; the % refers to the signal ratio; note: potency is the fitted concentration of half-maximal effect); conditions: GR-bla HeLa, beta-lactamase FRET ratio, dexamethasone-stimulated, 18 h; series mostly up to 58.5 µM
# Summary of the method: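 GR-bla HeLa cells carrying a GRE-driven beta-lactamase reporter received compound after 4 h plating, then dexamethasone (5 nM final). After 18 h at 37C, the FRET substrate was loaded for 2 h at room temperature and fluorescence read.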
# [9] = qHTS assay to identify small molecule antagonists of the glucocorticoid receptor (GR) signaling pathway - cell viability counter screen (AID 720693); conditions: GR-bla HeLa viability, CellTiter-Glo luminescence, 18 h, with 5 nM dexamethasone present; series mostly up to 58.5 µM; note: nearly all actives have a fitted effect of over 55% in size; note: potency is the fitted concentration of half-maximal effect
# [10] = qHTS assay for identifying genotoxic compounds that show differential cytotoxicity against isogenic chicken DT40 cell lines with known DNA damage response pathways - wild type cell line (AID 743012); conditions: DT40 wild type chicken cells viability, CellTiter-Glo, 40 h; series mostly up to 68.4 µM; note: nearly all actives have a fitted effect of over 60% in size; note: potency is the fitted concentration of half-maximal effect
# Summary of the method: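 Wild-type DT40 cells (300/well) exposed to compounds for 40 hours at 37 C/5% CO2. Viability read by CellTiter-Glo luminescence after 30 min at room temperature.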
# [11] = qHTS assay for identifying genotoxic compounds that show differential cytotoxicity against isogenic chicken DT40 cell lines with known DNA damage response pathways - Rad54/Ku70 mutant cell line (AID 743015); conditions: DT40 Rad54/Ku70 mutant viability, CellTiter-Glo, 40 h; series mostly up to 66.8 µM; note: nearly all actives have a fitted effect of over 60% in size; note: potency is the fitted concentration of half-maximal effect
# [12] = qHTS assay to identify small molecule antagonists of the androgen receptor (AR) signaling pathway - cell viability counter screen (AID 743033; note: nearly all actives have a fitted effect of over 45% in size; note: potency is the fitted concentration of half-maximal effect); conditions: AR-bla HEK293 viability, CellTiter-Glo luminescence, 16 h; series mostly up to 58.5 µM
# [13] = qHTS assay to identify small molecule antagonists of the androgen receptor (AR) signaling pathway using the MDA cell line - cell viability counter screen (AID 743041; note: nearly all actives have a fitted effect of over 45% in size; note: potency is the fitted concentration of half-maximal effect); conditions: MDA-kb2 viability, CellTiter-Fluor, 16 h, cells co-treated with R1881 androgen agonist; series mostly up to 70.3 µM
# Summary of the method: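 Viability counter screen run alongside the AR antagonist reporter: cells seeded 5 h before compound, R1881 added, 16 h incubation at 37C without CO2, fluorescent CellTiter-Fluor signal quantified.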
# [14] = qHTS assay to test for compound auto fluorescence at 460 nm (blue) in HepG2 cells (AID 720687); conditions: autofluorescence 405/460 nm, 1 h; series mostly up to 91.3 µM; note: potency is the fitted concentration of half-maximal effect
# Summary of the method: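 Cells (2,000/well in MEM with 10% FBS) attached overnight at 37 C, then were exposed to compound or DMSO for 1 hr at 37 C, 5% CO2. Fluorescence read at Ex/Em 405/460 nm, expressed as triamterene-equivalent signal.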
# [15] = qHTS assay for identifying genotoxic compounds that show differential cytotoxicity against isogenic chicken DT40 cell lines with known DNA damage response pathways - Rev3 mutant cell line (AID 743014); conditions: chicken DT40 Rev3-/- viability, CellTiter-Glo, 40 h; series mostly up to 68.4 µM; note: nearly all actives have a fitted effect of over 55% in size; note: potency is the fitted concentration of half-maximal effect
# [16] = target: Androgen receptor (Homo sapiens) (UniProt P10275); assay: qHTS assay to identify small molecule agonists of the androgen receptor (AR) signaling pathway using the MDA cell line (AID 743040; note: nearly all actives have a fitted effect of over 20% in size); conditions: MDA-kb2 AR-luc cells, MMTV luciferase, 16 h, stronger effect = higher value; series mostly up to 70.3 µM
# Chain of Androgen receptor (Homo sapiens) (P10275 whole entry, looked up): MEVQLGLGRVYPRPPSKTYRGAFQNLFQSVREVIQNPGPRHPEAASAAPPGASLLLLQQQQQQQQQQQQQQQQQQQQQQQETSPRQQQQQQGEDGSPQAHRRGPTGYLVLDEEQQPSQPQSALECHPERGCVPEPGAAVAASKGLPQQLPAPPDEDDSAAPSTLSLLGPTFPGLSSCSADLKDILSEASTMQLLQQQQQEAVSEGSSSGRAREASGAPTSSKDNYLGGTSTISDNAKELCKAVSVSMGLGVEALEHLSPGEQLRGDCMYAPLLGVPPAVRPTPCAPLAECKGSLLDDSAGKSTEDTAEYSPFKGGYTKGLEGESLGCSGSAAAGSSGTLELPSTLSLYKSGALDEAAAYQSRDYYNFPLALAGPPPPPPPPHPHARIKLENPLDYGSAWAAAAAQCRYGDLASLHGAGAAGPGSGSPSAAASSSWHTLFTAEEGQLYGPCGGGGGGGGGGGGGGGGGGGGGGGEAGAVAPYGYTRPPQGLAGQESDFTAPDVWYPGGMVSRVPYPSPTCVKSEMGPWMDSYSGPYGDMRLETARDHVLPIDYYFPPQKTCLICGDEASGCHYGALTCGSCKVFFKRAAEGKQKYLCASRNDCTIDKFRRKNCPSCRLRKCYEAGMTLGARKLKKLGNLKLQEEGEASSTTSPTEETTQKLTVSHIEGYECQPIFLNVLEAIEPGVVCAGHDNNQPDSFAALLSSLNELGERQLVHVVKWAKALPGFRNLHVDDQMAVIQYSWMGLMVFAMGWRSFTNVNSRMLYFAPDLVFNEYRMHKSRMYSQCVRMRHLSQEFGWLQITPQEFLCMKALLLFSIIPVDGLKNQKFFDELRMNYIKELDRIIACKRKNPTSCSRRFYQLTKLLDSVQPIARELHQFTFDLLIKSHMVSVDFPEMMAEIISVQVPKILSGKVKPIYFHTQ
# Summary of the method: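 Luminescence from ONE-Glo, read after 30 min at room temperature, reflects MMTV-driven luciferase in MDA-kb2 cells (AR- and GR-responsive). Treatment lasted 16 h at 37C, 0% CO2.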
# Tags give direction and shape of the fitted curve or compound fluorescence and quenching.
SMILES,Potency [1],Potency [2],Potency [3],Potency [4],Potency [5],Potency [6],Potency [7],Potency [8],Potency [9],Potency [10],Potency [11],Potency [12],Potency [13],Potency [14],Potency [15],outcome [16]
Nc1c(N=Nc2ccc(-c3ccc(N=Nc4cc(S(=O)(=O)O)c5ccccc5c4N)cc3)cc2)cc(S(=O)(=O)O)c2ccccc12,inactive,inactive,inactive,inactive,inactive,inactive,inactive,21.3 µM (active),inactive,inactive and 6.85 µM (active),54.4 µM (active),inactive,26.6 µM (active) and 30.6 µM (active),,,
CCCc1cc(=O)[nH]c(=S)[nH]1,inactive,inactive,inactive,inactive,inactive,inactive,,,inactive,inactive,,inactive,inactive,inactive,inactive and 61.1 µM (active),
Cc1ncc([N+](=O)[O-])n1CCO,inactive,inactive,inactive,inactive,inactive,inactive,,,inactive,inactive,inactive and 61.1 µM (active),inactive,inactive,inactive,,
O=S1(=O)OC(c2ccc(O)cc2)(c2ccc(O)cc2)c2ccccc21,inactive,inactive,inactive,inactive,inactive,inactive,,,inactive,inactive,inactive and 43.3 µM (active),inactive,48.6 µM (active) and 61.1 µM (active),inactive,inactive,
NC(=O)n1c(O)c(C(=O)c2cccs2)c2cc(Cl)ccc21,inactive,inactive,inactive,inactive,inactive,inactive,inactive,,inactive,,,inactive,inactive,,,
O=c1[nH]cnc2c1ncn2[C@H]1CC[C@@H](CO)O1,inactive,inactive,inactive,inactive,inactive,inactive,inactive,inactive,inactive,inactive,inactive and 61.1 µM (active),inactive,inactive,,,
CC(C)C(=O)Nc1ccc([N+](=O)[O-])c(C(F)(F)F)c1,inactive,inactive,inactive,inactive,inactive,inactive,,,inactive,13.3 µM (active) and 44.5 µM (active) and 19.3 µM (active),18.8 µM (active) and 22.3 µM (active) and 19.3 µM (active),inactive and 25.2 µM (active) and 49 µM (active),inactive,,29.8 µM (active) and 25 µM (active) and 30.6 µM (active),
C1=CC2C3C=CC(C3)C2C1 (centres undefined),inactive,inactive,inactive,inactive,inactive,inactive,inactive,,inactive,,,inactive,inactive,,47.7 µM (active),
CC(C)NCC(O)c1ccc(O)c(O)c1 (centres undefined),inactive,inactive,inactive,inactive,inactive,inactive,inactive,inactive,inactive,inactive and 61.1 µM (active),,inactive,inactive,,,
NS(=O)(=O)O,inactive,inactive,inactive,inactive,inactive,inactive,inactive,inactive,inactive,inactive,,inactive,inactive,,inactive,
Cc1ncc([N+](=O)[O-])n1C,inactive,inactive,inactive,inactive,inactive,inactive,inactive,inactive,inactive,inactive,,inactive,inactive,,inactive,
C=CCc1ccc(O)c(OC)c1,inactive,inactive,inactive,inactive,inactive,inactive,,,inactive,inactive,inactive,inactive,inactive,inactive,,
COc1ccc2cc(S(=O)(=O)N[C@H](CC(=O)N[C@H](Cc3ccc(CN4[C@H](C)CCC[C@@H]4C)cc3)C(=O)N(C)C(C)C)c3ccc4c(c3)OCO4)ccc2c1,inactive,inactive,inactive,inactive,inactive,inactive,,,,7.28 µM (active),,20.7 µM (active),,inactive,,
Cc1cc(=O)oc2cc(O)ccc12,inactive,10 µM (active) and 39.8 µM (active) and 35.5 µM (active),inactive,inactive,10 µM [fluorescent] (active) and 39.8 µM [fluorescent] (active),inactive,,,inactive,inactive,,inactive,inactive,10 µM [fluorescent] (active) and 39.8 µM [fluorescent] (active),,
O=C1NC(=O)C(c2ccccc2)(c2ccccc2)N1,inactive,inactive,inactive,inactive,inactive,inactive,inactive,inactive,inactive,inactive,,inactive,inactive,,,
CCCCCCCCCCCCCCCC[N+](C)(C)Cc1ccccc1,inactive,inactive,inactive,inactive,inactive,inactive,,,21.3 µM (active) and 22.6 µM (active) and 35.3 µM (active),596 nM (active) and 794 nM (active) and 350 nM (active),,16.9 µM (active) and 17.9 µM (active) and 17.7 µM (active),35.5 µM (active) and 27.8 µM (active),inactive,,
F[B-](F)(F)F,inactive,inactive,inactive,inactive,inactive,inactive,,,inactive,inactive,inactive,inactive,inactive,,inactive,
C/C=C/C=C/C(=O)O,inactive,inactive,inactive,inactive,inactive,inactive,,,inactive,inactive and 61.1 µM (active),inactive and 61.1 µM (active),inactive,inactive,,,
CCCCC(CC)C(=O)O (centres undefined),inactive,inactive,inactive,inactive,inactive,inactive,,,inactive,,,inactive,inactive,inactive,,
COc1cccc(O)c1O,inactive,inactive,inactive,inactive,inactive,inactive,inactive,inactive,inactive,,,,inactive,,25.3 µM (active),inactive
